As usually defined, the inhibition is the relative decrease from the control value, in per cent.

A short description of assay [1]: antimalarial activity against Dd2 strain (AID 2302;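 active = growth inhibition above 50% at the single 2 µM test dose, taken to imply half-maximal potency below 2 µM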;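 note: 0% = DMSO untreated growth and 100% = chloroquine plus artemisinin killed control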). The note with it: P. falciparum Dd2 in RBCs, LDH growth readout, 72 h; at 2 µM; hits give high values.
A short description of assay [2]: HepG2 cytotoxicity, primary screen, cytotoxicity control for P. falciparum antimalarial project, cell-based, ATP luminescence (AID 2303;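 active = inhibition above 50%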;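 note: 0% = DMSO wells and 100% = digitonin-killed cells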). The following applies: HepG2 viability, 24-48 h, at 10 µM, hits give high values.
Assay [3] addresses L-lactate dehydrogenase (Plasmodium falciparum (isolate CDC / Honduras)) (UniProt Q27743). Briefly: PfLDH activity inhibition – cell lysate, 3D7 strain, counter-screen for P. falciparum growth inhibition project (AID 2304).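 Note: 0% = vehicle and 100% = reference inhibitor.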 The note with it: P. falciparum 3D7 crude extract, LDH APAD/NBT absorbance; at 2 µM; hits give high values. (Counterscreens check selectivity or assay interference.)

Assay [4] is described as follows: inhibition of 3D7 malaria parasite growth – strain 3D7 (AID 2306).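 Note: 0% = DMSO wells and 100% = chloroquine plus artemisinin control wells.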 The note with it: P. falciparum 3D7 erythrocytic growth, LDH absorbance, 72 h; at 2 µM; hits give high values.
Assay [5] concerns the target Calcium-dependent protein kinase 1 (Plasmodium falciparum (isolate 3D7)) (UniProt P62344). Briefly: PfCDPK1 kinase inhibitors, biochemical, TCAMS library (AID 1159585; cut-off not given, nearly all actives have IC50 up to about 0.98 µM;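 note: inhibitors leave more ATP so luminescence rises with inhibition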). The note with it: recombinant PfCDPK1, Kinase-Glo ATP depletion luminescence. (In general: Kinase-Glo reads ATP consumption through a luciferase reaction.)
Assay [6] deals with Plasmodium falciparum protein kinase 6 (PK6, PF3D7_1337100) (UniProt Q8IDW1). Kind of assay: PfPK6 kinase inhibitors, biochemical, TCAMS library (AID 1159586). The note with it: recombinant PfPK6, Kinase-Glo ATP depletion luminescence.
Sequence of Plasmodium falciparum protein kinase 6 (PK6, PF3D7_1337100) (Q8IDW1 1-305): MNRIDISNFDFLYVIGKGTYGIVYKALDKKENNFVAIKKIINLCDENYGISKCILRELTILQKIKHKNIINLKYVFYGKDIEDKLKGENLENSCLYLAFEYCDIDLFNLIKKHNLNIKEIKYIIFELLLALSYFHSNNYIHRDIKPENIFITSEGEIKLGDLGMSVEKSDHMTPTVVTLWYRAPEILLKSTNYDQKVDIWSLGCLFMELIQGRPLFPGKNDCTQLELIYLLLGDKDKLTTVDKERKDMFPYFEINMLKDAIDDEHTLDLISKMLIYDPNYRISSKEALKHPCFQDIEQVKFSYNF
Assay [7] concerns the target Protein kinase 7 (PK7), Plasmodium falciparum 3D7 (PF3D7_0213400) (UniProt Q7YTF7). Kind of assay: inhibition of Plasmodium PK7 catalytic activity – biochemical, TCAMS antimalarial set, Kinase-Glo luminescence (AID 1159587). The note with it: recombinant PfPK7, Kinase-Glo ATP depletion luminescence.
In assay [8] the target is Calcium-dependent protein kinase 4 (Plasmodium falciparum (isolate 3D7)) (UniProt Q8IBS5). Kind of assay: PfCDPK4 kinase inhibitors, biochemical, TCAMS library (AID 1159588; cut-off not given, nearly all actives have IC50 up to about 0.91 µM). The following applies: recombinant PfCDPK4, Kinase-Glo ATP depletion luminescence.
Sequence of Calcium-dependent protein kinase 4 (Plasmodium falciparum (isolate 3D7)) (Q8IBS5 whole entry, looked up): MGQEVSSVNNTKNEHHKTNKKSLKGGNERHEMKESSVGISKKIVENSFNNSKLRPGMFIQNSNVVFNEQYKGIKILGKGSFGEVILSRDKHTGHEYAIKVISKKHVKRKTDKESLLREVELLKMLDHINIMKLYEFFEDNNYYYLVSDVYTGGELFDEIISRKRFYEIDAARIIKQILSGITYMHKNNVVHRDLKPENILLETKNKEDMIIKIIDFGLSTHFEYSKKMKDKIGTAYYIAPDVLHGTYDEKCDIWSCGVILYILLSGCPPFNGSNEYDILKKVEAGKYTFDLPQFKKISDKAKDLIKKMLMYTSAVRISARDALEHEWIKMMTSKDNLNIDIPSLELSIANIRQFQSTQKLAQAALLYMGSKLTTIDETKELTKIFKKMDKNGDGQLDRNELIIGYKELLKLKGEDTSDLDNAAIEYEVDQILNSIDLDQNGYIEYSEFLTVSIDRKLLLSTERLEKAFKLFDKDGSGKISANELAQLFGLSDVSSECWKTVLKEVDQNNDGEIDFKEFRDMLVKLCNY

Unmarked numbers belong to inactive results. For some of these results: Results with a measured potency or affinity are listed apart. Calls of active or inactive are those of the source. Unless noted, the rule behind the calls is not given here.

Sequence of Calcium-dependent protein kinase 1 (Plasmodium falciparum (isolate 3D7)) (P62344 whole entry, looked up): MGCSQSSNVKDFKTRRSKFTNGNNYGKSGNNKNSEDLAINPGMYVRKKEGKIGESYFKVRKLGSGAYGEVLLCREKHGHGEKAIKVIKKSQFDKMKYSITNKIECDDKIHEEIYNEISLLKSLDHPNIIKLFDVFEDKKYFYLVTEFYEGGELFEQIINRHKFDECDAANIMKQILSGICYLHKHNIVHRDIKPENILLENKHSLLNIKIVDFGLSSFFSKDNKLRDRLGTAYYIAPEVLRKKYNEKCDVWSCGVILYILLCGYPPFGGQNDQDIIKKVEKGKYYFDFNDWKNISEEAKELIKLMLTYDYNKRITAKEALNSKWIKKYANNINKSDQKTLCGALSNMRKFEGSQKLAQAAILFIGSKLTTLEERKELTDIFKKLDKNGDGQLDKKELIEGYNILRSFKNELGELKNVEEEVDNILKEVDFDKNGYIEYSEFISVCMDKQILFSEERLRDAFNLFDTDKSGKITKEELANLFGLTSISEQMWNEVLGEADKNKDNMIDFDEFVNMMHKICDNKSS
Sequence of L-lactate dehydrogenase (Plasmodium falciparum (isolate CDC / Honduras)) (Q27743 whole entry, looked up): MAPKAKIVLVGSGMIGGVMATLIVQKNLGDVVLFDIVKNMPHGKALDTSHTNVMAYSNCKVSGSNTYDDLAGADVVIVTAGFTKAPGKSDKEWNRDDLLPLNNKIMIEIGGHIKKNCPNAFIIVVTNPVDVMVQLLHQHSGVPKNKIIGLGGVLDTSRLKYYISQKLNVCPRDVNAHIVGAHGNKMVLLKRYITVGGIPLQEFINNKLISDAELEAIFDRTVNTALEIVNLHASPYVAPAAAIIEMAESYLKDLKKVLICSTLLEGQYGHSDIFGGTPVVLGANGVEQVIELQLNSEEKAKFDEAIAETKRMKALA
Sequence of Protein kinase 7 (PK7), Plasmodium falciparum 3D7 (PF3D7_0213400) (Q7YTF7 1-343): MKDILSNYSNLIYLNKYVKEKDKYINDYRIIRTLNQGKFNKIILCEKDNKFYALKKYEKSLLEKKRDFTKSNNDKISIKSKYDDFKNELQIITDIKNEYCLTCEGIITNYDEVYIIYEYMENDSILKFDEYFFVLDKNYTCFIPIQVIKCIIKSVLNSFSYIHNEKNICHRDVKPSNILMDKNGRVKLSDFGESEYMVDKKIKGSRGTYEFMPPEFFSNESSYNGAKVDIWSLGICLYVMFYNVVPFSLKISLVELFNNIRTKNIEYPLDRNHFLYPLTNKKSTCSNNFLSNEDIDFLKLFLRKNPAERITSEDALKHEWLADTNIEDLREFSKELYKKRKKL

As to `O=c1cc(NCCCCNCc2cccc(C(F)(F)F)c2)[nH]c2ccccc12`, the values for the growth inhibition in assay [1] and in assay [4] were 34% and 94% (active), respectively. For the same molecule, the figures for the inhibition in assay [2] and in assay [3] were 13% and -1%, respectively. Moreover, the result in assay [5], in assay [6], in assay [7] and in assay [8] was inactive.
Turning to `CC(C)(CNC(=O)/C=C/c1ccc(C(F)(F)F)cc1)CNc1cc(=O)c2ccccc2[nH]1`, the growth inhibition is 27% in assay [1] and 95% (active) in assay [4]. Further, the values for the inhibition in assay [2] and in assay [3] were -1% and -6%, respectively. The result in assay [5], in assay [6], in assay [7] and in assay [8] was inactive.
Turning to `COc1cccc(C(=O)NC(c2ccccc2OC)c2cc(Cl)c3cccnc3c2O)c1` (stereo not given), the growth inhibition is 36% in assay [1] and 91% (active) in assay [4]. In addition, the inhibition was 58% (active) in assay [2] and 4% in assay [3]. Also, the result in assay [5], in assay [6], in assay [7] and in assay [8] was inactive.
In the case of `COc1cc(-c2cc3cc(Cl)c(Cl)cc3[nH]2)ccc1C(=O)NCCC1CCCN1C` (stereo not given), the growth inhibition was 41% in assay [1] and 91% (active) in assay [4]. Further, the inhibition in assay [2] was 20%; in assay [3] it was -5%. Further, the outcome in assay [5], in assay [6], in assay [7] and in assay [8] was inactive.
As to `CCCCCCCN1CC[C@H](NC(=O)Nc2ccnc3ccc(OC)cc23)[C@H](C(=O)OCC)C1`, the growth inhibition is 73% (active) in assay [1] and 101% (active) in assay [4]. Moreover, the values for the inhibition in assay [2] and in assay [3] were 11% and 7%, respectively. In addition, the result in assay [5], in assay [6], in assay [7] and in assay [8] was inactive.
`O=C(/C=C/c1ccccc1)N1CCOC(CCN2CCC(c3ccccc3)CC2)(c2ccc(Cl)c(Cl)c2)C1` (stereo not given): the values for the growth inhibition in assay [1] and in assay [4] were 63% (active) and 89% (active), respectively. Further, the inhibition in assay [2] is 4%; in assay [3], 2%. Moreover, the result in assay [5], in assay [6], in assay [7] and in assay [8] was inactive.
For the molecule `CO/C(=C\C=C\c1cc2cc(Cl)c(Cl)cc2[nH]1)C(=O)NC1C[C@H]2CCC[C@@H](C1)N2C` (stereo not given in full), the growth inhibition in assay [1] is 51% (active); in assay [4], 93% (active). The values for the inhibition in assay [2] and in assay [3] were 42% and -2%, respectively. Further, the outcome in assay [5], in assay [6], in assay [7] and in assay [8] was inactive.
Turning to `Cc1nc2ccccn2c1C1(O)C(=O)Nc2c(Cl)cc(Cl)cc21` (stereo not given), the growth inhibition in assay [1] was 62% (active); in assay [4], 95% (active). Moreover, the inhibition in assay [2] was -11%; in assay [3] it was -3%. The outcome in assay [5], in assay [6], in assay [7] and in assay [8] was inactive.
In the case of `CC(C)N(Cc1cnc(N)c(C#N)n1)c1ccc(Cl)c(Cl)c1`, the growth inhibition in assay [1] was 63% (active); in assay [4], 97% (active). The figures for the inhibition in assay [2] and in assay [3] were -1% and -5%, respectively. Besides, the outcome in assay [5], in assay [6], in assay [7] and in assay [8] was inactive.
Take `O=C(CC1CCCC1)Nc1ccc2c(c1)CCC2`: the growth inhibition in assay [1] was -2%; in assay [4], 93% (active). Moreover, the figures for the inhibition in assay [2] and in assay [3] were -1% and 2%, respectively. Moreover, the result in assay [5], in assay [6], in assay [7] and in assay [8] was inactive.
Regarding `N#Cc1ccc(-c2ccc(C(=O)Nc3ccc4c(c3)CCN(C3CCC3)CC4)nc2)cn1`, the growth inhibition in assay [1] is 15%; in assay [4], 85% (active). In addition, the inhibition in assay [2] is 24%; in assay [3] it was -1%. In addition, the result in assay [5], in assay [6], in assay [7] and in assay [8] was inactive.
`COc1ccc2nc(C)cc(NCc3ccc4ccccc4c3)c2c1`: the values for the growth inhibition in assay [1] and in assay [4] were 75% (active) and 101% (active), respectively. Further, the inhibition in assay [2] is 21%; in assay [3], -1%. Besides, the outcome in assay [5], in assay [6], in assay [7] and in assay [8] was inactive.
On to `C[C@H](NC(=O)c1cc(-c2ccc(C(C)(C)C)cc2)no1)C(=O)O` (tested in a mixture with another compound), for which the growth inhibition in assay [1] was 97% (active); in assay [4], 91% (active). Moreover, the inhibition in assay [2] is 31%; in assay [3] it was -4%. For the same molecule, the outcome in assay [5], in assay [6], in assay [7] and in assay [8] was inactive.
As to `O=C(/C=C/c1ccc(C(F)(F)F)cc1)N1CCC(CCN2CCC(c3c[nH]c4ccccc34)CC2)CC1`, the figures for the growth inhibition in assay [1] and in assay [4] were 77% (active) and 100% (active), respectively. The inhibition in assay [2] is 70% (active); in assay [3], -11%. The outcome in assay [5], in assay [6], in assay [7] and in assay [8] was inactive.
Take `COc1cc2c(cc1S(=O)(=O)c1ccc(NC(=O)Nc3ccc(F)cc3)cc1)CCN(C)CC2`: the figures for the growth inhibition in assay [1] and in assay [4] were 55% (active) and 99% (active), respectively. The inhibition in assay [2] was -1%; in assay [3], -5%. The result in assay [5], in assay [6], in assay [7] and in assay [8] was inactive.
With `CCN(c1ccc(F)cc1)S(=O)(=O)c1cc(Br)cc2c1N(C(=O)C1CC1)CC2`, the figures for the growth inhibition in assay [1] and in assay [4] were 79% (active) and 88% (active), respectively. Besides, the inhibition was -16% in assay [2] and 7% in assay [3]. Besides, the result in assay [5], in assay [6], in assay [7] and in assay [8] was inactive.
With `CS(=O)(=O)CCNCc1cccc(-c2cc3c(Nc4ccc5c(cnn5Cc5ccccc5)c4)ncnc3s2)c1`, the growth inhibition in assay [1] and in assay [4] was 101% (active) throughout. Also, the inhibition was 36% in assay [2] and 2% in assay [3]. Moreover, the outcome in assay [5], in assay [6], in assay [7] and in assay [8] was inactive.
Take `C=CCc1cc(SC)ccc1Oc1ccc(N)cc1`: the results for the growth inhibition in assay [1] and in assay [4] were 2% and 96% (active), respectively. For the same molecule, the inhibition in assay [2] is 12%; in assay [3] it was 4%. Also, the result in assay [5], in assay [6], in assay [7] and in assay [8] was inactive.
Regarding `CN1CCC(c2c[nH]c3ccc(NC(=O)Nc4ccc(-c5ccncc5)c(Cl)c4Cl)cc23)CC1`, the growth inhibition is 19% in assay [1] and 102% (active) in assay [4]. The figures for the inhibition in assay [2] and in assay [3] were 27% and -1%, respectively. Moreover, the outcome in assay [5], in assay [6], in assay [7] and in assay [8] was inactive.
Consider `Cc1nc(Nc2cc(Cl)ccc2O)nc(Nc2cc(Cl)ccc2O)c1[N+](=O)[O-]`, for which the results for the growth inhibition in assay [1] and in assay [4] were 83% (active) and 98% (active), respectively. In addition, the inhibition in assay [2] is -4%; in assay [3], 3%. In addition, the result in assay [5], in assay [6], in assay [7] and in assay [8] was inactive.
